The values that follow come from ChEMBL document CHEMBL4513216, “Probing the Open Global Health Chemical Diversity Library for Multistage-Active Starting Points for Next-Generation Antimalarials” (ACS Infect Dis, 2020).

The campaign covered roughly 69,000 compounds. About 8,600 (12%) showed an effect of 50% or more. Many of the other results were omitted from the sample, so strong results are more common in it than they were.

This assay deals with Plasmodium berghei. Briefly: Screen against P. berghei liver stage (PbLuc), transformed with Luciferase, at 10uM. In kind it is functional, HepG2. To be noted: tested at 10 uM.
With `Cc1cccc(COC[C@H]2CC[C@H]3[C@H](CCN3C(=O)CC3CC3)O2)n1`, the INHIBITION is given as 2.84%.

On to `C=C(C)COc1ccccc1C(=O)N1CCC(C(=O)NCC)C1` (centres undefined), for which the INHIBITION was found to be 48.5%.

On to `Cc1noc(C)c1CN1CCN(Cc2nc(C3CC3)no2)CC1`, for which the INHIBITION was 72.2%.

On to `CN1CCCC[C@@H]2[C@H]1[C@@H](c1ccccc1)CCN2C(=O)c1cnccn1`, for which the INHIBITION was 46.1%.

For the compound `O=c1occ(CN2CCCCCC2)c(O)c1CN1CCCCCC1`, the INHIBITION is 25.8%.

Take `CCn1cc(NC(=O)NCC(C)N(C)C2CC2)cn1` (centres undefined): the INHIBITION was -62.8%.

Take `COCCN1CC[C@]2(CN(C(=O)c3ccc[nH]3)C[C@H]2C)C1=O`: the INHIBITION is 61.3%.

`CCc1cnccc1C(=O)NC1CCN(C(=O)OC)CC1`: the INHIBITION is listed as -7.16%.

As for `O=C1N(c2ccsc2)CCC12CCCN(Cc1ccccn1)C2` (centres undefined), the INHIBITION was determined as -6.23%.

In the case of `Cn1c(C2CC2)nc2c1CCN(CC(=O)Nc1nccs1)C2`, the INHIBITION came out at 11.9%.

Consider `Cn1cc(N2CC3(CCN(Cc4cccs4)CC3)OCC2=O)cn1`, for which the INHIBITION came out at -34.9%.

As for `Cc1nc(C)n(CC2CN(Cc3nc4ccccc4s3)CCO2)n1` (centres undefined), the INHIBITION was 92.3%.

Take `N#Cc1cc(C#N)c(SCC(=O)Nc2ccc(F)cc2)nc1N`: the INHIBITION is on record as 35.1%.

For `Cc1ccc(N2CCCC(NCc3ccc4c(c3)CCO4)C2)nn1` (centres undefined), the INHIBITION was found to be 7.12%.

For `Cc1cc(C)nc(N2CC=C[C@@H]2C(=O)NCc2ccc3c(c2)OCO3)n1`, the INHIBITION is on record as 4.41%.

As to `CN1CCC(N(CCc2ccccc2)C(=O)c2ccc(CO)cc2)CC1`, the INHIBITION was 25.2%.

Consider `Cn1nc(COc2cccnc2)c2c1CCN(CC1CC1)C2`, for which the INHIBITION came out at 61.1%.

Take `Cn1ccnc1CN1CCOC(Cc2ccccc2)C1` (centres undefined): the INHIBITION turned out to be 0.696%.

With `COc1cccc(Cn2c(C3CCNCC3)cc3cccnc32)c1`, the INHIBITION turned out to be 10.82%.

`O=C1CC2(CCN(Cc3ccoc3)C2)CN1c1ccc2c(c1)OCO2` (centres undefined): the INHIBITION is 60.3%.

With `COc1ccc(-c2nccn2C[C@@H]2CCCN3CCCC[C@H]23)cc1`, the INHIBITION was 65.3%.

Consider `Cc1nnc(C2CCN(C(=O)c3ccc4nccnc4c3)CC2)s1`, for which the INHIBITION is reported as 51.3%.

For the compound `CCc1noc(C(C)SCCS(C)(=O)=O)n1` (centres undefined), the INHIBITION was found to be 64.6%.

With `COCCCNS(=O)(=O)c1cccc(CSC)c1`, the INHIBITION was found to be -15.7%.

As for `COc1cccc(CNC(=O)c2cccnc2SC(C)C)c1`, the INHIBITION is recorded as 7.27%.

With `CCc1noc(CN2CCN(C(=O)OC(C)(C)C)C(C)C2)n1` (centres undefined), the INHIBITION turned out to be 20.4%.

Regarding `CC(C)OCC(=O)N1CCC(c2ncncc2-c2ccnc(N)c2)C1` (centres undefined), the INHIBITION came out at 8.12%.

For the compound `COC(=O)CNC(=O)c1cn(-c2ccccn2)c(=O)c2ccccc12`, the INHIBITION is listed as -21.4%.

With `Cc1ncsc1CNc1cc(N2CCCC2CO)ncn1` (centres undefined), the INHIBITION was found to be 27.4%.

As to `Cc1cccc2cc(CN3CCCN4CCC[C@H]4C3)c(=O)[nH]c12`, the INHIBITION is recorded as 34.9%.

For `CCOC(=O)CCC(=O)NC(C)c1ccc(NC(=O)CC)cc1` (centres undefined), the INHIBITION is 37.1%.

Turning to `Cn1cnnc1CC1CCN(Cc2nn(C)c3cccc(Cl)c23)CC1`, the INHIBITION is on record as 75.4%.

As to `CN1CC(=O)N(c2ccccc2)CC12CCN(CC1CC1)C2` (centres undefined), the INHIBITION is listed as 48.9%.

Consider `Cc1ccsc1CNC(=O)c1ccc2c(c1)CCC(=O)N2`, for which the INHIBITION was -20.8%.

For the compound `NC(=O)N1CCC2(CCN(Cc3cccc(F)c3)CC2)CC1`, the INHIBITION was found to be -13.2%.

Turning to `Cc1noc(C(C)C)c1C(=O)NS(=O)(=O)c1ccc(Cl)cc1`, the INHIBITION is listed as -28.4%.

On to `CSCc1cc(F)ccc1CNC(=O)N1CCCC1`, for which the INHIBITION was found to be -110%.

For `CCc1ccccc1NC(=O)c1cnn(C)c1C`, the INHIBITION was 21.5%.

Regarding `Cc1c(-c2cc(C(F)(F)F)nc(N3CCC(N)CC3)n2)cnn1C`, the INHIBITION was determined as 50.8%.

On to `Cc1cc(C(=O)N2C[C@@H]3COC[C@]3(CN(C)C)C2)c(C)o1`, for which the INHIBITION was found to be 25.1%.

As for `Cc1ccc(NC(=O)CN2CCOCC2)c(F)c1`, the INHIBITION was 28%.

Consider `Cn1cnc2c1C(COCC1CCOCC1)CN(C1CCOCC1)C2` (centres undefined), for which the INHIBITION is on record as -0.569%.

Consider `Cc1csc2c(C3CCCN(C(=O)CCCn4cncn4)C3)nc(C)n12` (centres undefined), for which the INHIBITION was -1.16%.

Consider `Cc1ncsc1COC(=O)c1cccc2c1OCCO2`, for which the INHIBITION stood at 77.9%.

Consider `COc1cccc(CN(C)CCCn2cnc3c(N)ncnc32)c1`, for which the INHIBITION is listed as 9.84%.

In the case of `Cc1ccc(C2c3c(n[nH]c3C)N=C3COC(=O)C32)cc1C` (centres undefined), the INHIBITION came out at 55.3%.

Turning to `O=C(Nc1cccc(Cn2cccn2)c1)N1CCCC(N2CCCC2)C1` (centres undefined), the INHIBITION was 16.2%.

`CCC(=O)NCC(c1ccc(SC)cc1)N1CCc2sccc2C1` (centres undefined): the INHIBITION came to 28.3%.

Turning to `CN1CCCN(c2nccc(-c3c[nH]nc3C3CCCCC3)n2)CC1`, the INHIBITION worked out at 68.9%.

`Nc1cc(-c2cc(O)cc(C(=O)O)c2)c2cc[nH]c2n1`: the INHIBITION was 35.4%.

Consider `Cc1cccc(C(=O)N2C[C@@H](OCc3ccncc3)[C@@H]3OCCC[C@@H]32)n1`, for which the INHIBITION is on record as -69.9%.

As for `COc1cccc2c(C)c(C(=O)N3CCNCC3C(N)=O)[nH]c12` (centres undefined), the INHIBITION was 24.35%.

For the compound `CC1COCCN1C(=O)NCCCn1ccnc1` (centres undefined), the INHIBITION is 24.8%.

Consider `O=C(NCCNc1ncccn1)C1CC(=O)N(CC(F)(F)F)C1` (centres undefined), for which the INHIBITION is recorded as 19.5%.

As for `C1CCc2nnc(CNc3nc(C4CC4)nc4c3CCNCC4)n2CC1`, the INHIBITION was 3.06%.

As to `CS(=O)(=O)N1CC2(CCN(Cc3ccccn3)C2)Cc2ccccc21` (centres undefined), the INHIBITION came to 14.3%.

As to `Cc1noc(C)c1CC(=O)NCC(C)N1CCOCC1` (centres undefined), the INHIBITION came out at 46.1%.

Regarding `Cc1ccc([C@]2(O)CC[C@H]3CN(Cc4ccc(Cl)cc4Cl)C[C@H]32)nc1`, the INHIBITION was found to be 93.1%.

`CC(C(=O)N1CCCN(Cc2ccc(C#N)cc2)CC1)n1cccn1` (centres undefined): the INHIBITION is on record as 19.583%.

With `Cc1noc(-c2ccnc(Oc3cccc(CN4CCCC4)c3F)c2)n1`, the INHIBITION turned out to be 83.3%.

Turning to `Cc1noc(C)c1CN1Cc2cn(C)nc2C(COCC2CC2)C1` (centres undefined), the INHIBITION amounted to 48.6%.

Consider `CSCc1cc(F)ccc1CNCc1cccc(O)c1`, for which the INHIBITION stood at 5.15%.

`O=C1CO[C@@H]2CN(S(=O)(=O)c3ccc(F)cc3)C[C@H]2N1`: the INHIBITION is given as 82.2%.

As to `CNC1CCC2(CC1)CNC(=O)c1cc(C)ccc1O2` (centres undefined), the INHIBITION is -16.5%.

For `Cc1nc(CN2CCC3(CC2)CC(c2cccnc2)C(=O)N3C)cs1` (centres undefined), the INHIBITION is 34.5%.

Consider `CCS(=O)(=O)N1Cc2ccccc2CC1C(=O)OCc1c(C)noc1C` (centres undefined), for which the INHIBITION came to -16.3%.

With `OC1(CNc2ccccc2)CCNCC1`, the INHIBITION worked out at 20.9%.

Regarding `CNc1cncc(C2CCCN2C(=O)c2ccc3oc(C)cc3c2)n1` (centres undefined), the INHIBITION turned out to be 6.81%.

On to `Cc1csc(N2CCC(NCC3(O)CCc4ccccc43)CC2)n1` (centres undefined), for which the INHIBITION was determined as 42.6%.

Consider `COC(=O)c1cc(CN2CCN(c3ncccc3C)CC2)ccc1O`, for which the INHIBITION is recorded as 71%.

Take `CNC(=O)[C@@H]1[C@@H](c2ccccc2)CN2CCN(Cc3ccccn3)C[C@H]12`: the INHIBITION was determined as 20%.

`CCc1cccc(OC2CN(C(=O)[C@@H](N)CCSC)C2)c1`: the INHIBITION is reported as 23.9%.

Turning to `Cc1c(Cl)c(C(=O)NC(C)CN2CCOCC2)nn1C` (centres undefined), the INHIBITION was determined as 54.9%.

In the case of `CCc1ncc(C(=O)N2CCC(O)(CN3CCOCC3)C(C)(C)C2)cn1` (centres undefined), the INHIBITION stood at 10.9%.
